# Screening data from PubChem BioAssay.
# aGlu spleen mod: inhibits or activates alpha-glucosidase in human spleen homogenate | Potency, µM (highest dose often 79.9 µM), without a hit: top-dose activity change, negative = inhibition, most hits filed as inhibitors | human spleen homogenate, 4-MU-alpha-glucoside fluorescence | P10253 | actives 0.006% (n = 240,000);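 further: potency means the concentration at half of the fitted maximal effect; 0% = enzyme with vehicle and -100% = no enzyme basal signal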
#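 Human spleen homogenate (1 ug) with 4-methylumbelliferyl-alpha-D-glucopyranoside (1 mM final) in 50 mM citrate/phosphate pH 5.0, 0.01% Tween-20; 40 min at 37 C. Stopped at pH 10; 4-MU fluorescence Ex 365/Em 440 nm; AC50 by Hill fit.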
# Coupling enz: coupling enzyme interference in Giardia aldolase counter-screen. coupling enzyme system counterscreen, AmpLite Red fluorescence. activity change, negative = inhibition, % at 58.2 µM, hits read low. actives 0.67% (n = 290,000); in the data active means activity change below about -30%
#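 Final compound at 57.5 uM, incubated 10 min at RT with coupling enzyme reagent (glyceraldehyde-3-phosphate), then 20 min with substrate and AmpLite Red detection. Fluorescence read at 525/598 nm; tests interference with the coupling assay, not aldolase inhibition.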
# GAA glycogen: GAA glycogen-cleavage inhibition or activation. Potency, µM (series often up to 76.4 µM), for inactives: at the highest dose activity change, negative = inhibition, most hits filed as inhibitors. recombinant GAA, glycogen substrate, Amplex Red glucose oxidase fluorescence. P10253. actives 0.38% (n = 300,000);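 further: potency means the concentration at half of the fitted maximal effect; 0% = full enzyme reaction and -100% = no-enzyme basal signal; the screen sought inhibitors and activators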
#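 Natural-substrate format: glycogen cleavage by 4 nM human enzyme, glucose read by Amplex Red coupling (Ex 573, Em 610 nm). Normalized to enzyme and no-enzyme controls.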
# GAA inh: alpha-glucosidase (human) inhibition | P10253 | purified human GAA, 4-MU-alpha-glucoside fluorescence | Potency, µM (highest dose often 76.9 µM), for inactives: at the highest dose activity change, negative = inhibition, hits mostly inhibitors | actives 0.005% (n = 200,000) | AID 1466;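 further: potency means the concentration at half of the fitted maximal effect; plate controls were uninhibited enzyme wells for no effect and no-enzyme background for full effect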
#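 Compounds are titrated up to 77 uM against 4 nM human enzyme. Substrate 4-methylumbelliferyl-alpha-D-pyranoside (400 uM) reacts 20 min at room temperature in pH 5.0 buffer; liberated 4-methylumbelliferone is read at 440 nm.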
# B2AR arrestin: beta2AR (human) beta-arrestin recruitment activity. actives 0.02% (n = 330,000). Potency, µM (titrated, usually from 46.1 µM), for inactives: at the highest dose activation, usual class: activators. P07550. AID 492947. beta-arrestin recruitment to beta2AR, cell-based reporter;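 further: potency means the concentration at half of the fitted maximal effect; 0% = DMSO controls and full agonism = EC100 isoproterenol or metaproterenol; nearly all actives have a fitted effect of over 65% in size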
# Target sequence (P07550 whole entry, looked up): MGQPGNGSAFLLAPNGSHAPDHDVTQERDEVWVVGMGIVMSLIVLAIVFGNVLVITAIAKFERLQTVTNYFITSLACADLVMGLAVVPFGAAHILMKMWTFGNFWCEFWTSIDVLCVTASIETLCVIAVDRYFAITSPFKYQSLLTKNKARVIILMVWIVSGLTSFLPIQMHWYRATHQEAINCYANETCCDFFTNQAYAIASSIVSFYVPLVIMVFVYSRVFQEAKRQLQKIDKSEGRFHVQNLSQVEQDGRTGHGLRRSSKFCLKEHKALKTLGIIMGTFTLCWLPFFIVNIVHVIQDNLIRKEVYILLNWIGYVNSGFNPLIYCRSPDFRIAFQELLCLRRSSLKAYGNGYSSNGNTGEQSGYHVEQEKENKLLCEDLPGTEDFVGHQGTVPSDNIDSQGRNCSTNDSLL
# An asterisk follows results filed as active; ? = inconclusive; · = no result shown; ! = a repeat was not active; [ ] = another dose, or the depositor's remark. An excerpt weighted towards active compounds, which were near 0.85% of everything screened. Unless noted, the call rests on the fitted dose curve; in most records, active means well fitted curve in the direction sought with a large enough effect; inconclusive means small, poorly fitted or top-dose-only effect, or another doubt; inactive means no such curve, though single readings can be large; an effect the other way counts as inactive or inconclusive. Unless noted, on the % scale 0 is the no-effect control and ±100 the full control effect.
SMILES,aGlu spleen mod,Coupling enz,GAA glycogen,GAA inh,B2AR arrestin
COc1ccccc1N(O)C1CC(=O)N(c2ccc(F)cc2)C1=O (configuration not stated),-5.1%,-13.8,17.8µM*,2.2%,0.4%
Cc1ccc(SCc2cc(=O)c3c(=O)n(-c4ccccc4)[nH]c3[nH]2)cc1,-1.7%,-0.2,10µM*,-14.2%,-0.3%
CCOC(=O)/C=C(\C)Sc1cc(O)c2ccccc2c1O,2.6%,-86.0*,-26.4%,·,-0.3%
O=C(N/N=C/c1ccc(O)c(O)c1)N/N=C/c1ccc(O)c(O)c1,·,-8.4,1.41µM*,·,-0.9%
O=C1C=C(c2ccc(C(=O)O)cc2)C[C@@H](c2ccc(F)cc2)C1,·,·,·,·,0.2%
CCCCn1c(SCC(=O)NCc2ccccc2)nc2ccc(N3CCOCC3)cc2c1=O,-5.1%,-37.5*,0.2%,6.4%,-0.2%
COc1ccc(-c2cn3cc(C)ccc3n2)cc1OC,4.0%,-10.6,0.2%,-1.1%,-0.3%
CCS(=O)(=O)Nc1c(C(=O)O)[nH]c2ccccc12,-2.3%,0.3,5.01µM*,-7.1%,-0.6%
Cc1nc2ccccc2n1CCc1nc2c3ccccc3nc(=S)n2[nH]1,-6.2%,-12.7,-10.9%,-6.7%,0.2%
CN=c1scc(-c2ccc([N+](=O)[O-])cc2)n1/N=C/c1ccco1,2.9%,-1.3,-2.4%,-23.8%,-0.1%
Cc1ccc2[nH]c(C)c(/C=N/Nc3nc4ccccc4s3)c2c1,-13.3%,-2.5,15.7µM*,-1.5%,0.5%
O=C1C=C(Nc2ccccc2O)c2ccccc2C1=O,?,-60.4*,12.5µM*,8.7%,-0.7%
CC[C@@H]1C(c2cccc(C)c2)=NN(c2ccc(Br)cc2)[C@H]1C(=O)N1CCOC1=O,3.1%,-1.6,·,·,·
N#Cc1ccc(N2CCN(S(=O)(=O)c3ccc4c(c3)CC(=O)N4)CC2)cc1,·,·,6.54µM*,·,·
CCCC[C@]12Cc3cc(OC)c(OC)cc3C(O1)c1c(cc(-c3ccccc3)oc1=O)O2,·,-0.7,5.7%[15.3 µM],·,-0.2%[9.22 µM]
COc1ccc(OC)c(-n2c(N)c(C(=O)NCC3CCCO3)c3nc4ccccc4nc32)c1 (configuration not stated),2.0%,-6.3,-16.3%,0.6%,0.0%
COc1ccccc1NC(=O)CN(Cc1ccco1)C(=O)c1cncc(Br)c1,0.0%,-30.5*,0.2%,-18.6%,0.5%
CN1CCN(c2ncnc3ccc(-c4ccccc4C(F)(F)F)cc23)CC1,0.9%,5.3,·,·,·
COc1ccccc1NC(=S)N/N=C1\CC(C)(C)Oc2ccc(O)cc21,-1.2%,-4.2,?,5.3%,?
O=C(CN1CCCCC1)N1CCCc2ccccc21,2.9%,0.1,5.1%,-13.9%,0.0%
O=C(CSc1ccc(-c2ccco2)nn1)N1CCCCC1,-7.0%,-46.5*,-0.2%,0.7%,1.1%
C=CC[n+]1c(-c2ccc(OC)cc2)csc1NNC(=O)Nc1ccccc1,2.0%,2.3,20µM*,-9.5%,-0.8%
CCn1c(O)c(C#N)c(C)cc1=O,1.9%,-25.8,0.2%,-0.3%,-0.3%
Cc1ccccc1-n1c(SCC(=O)Nc2c(C)cccc2C)nc(O)cc1=O,·,2.2,-4.5%,·,0.1%
CCOC(=O)c1ccc(NC(=S)Nc2ccc(C)cc2)cc1,-2.5%,-0.5,-16.8%,-11.8%,-0.1%
SMILES,aGlu spleen mod,Coupling enz,GAA glycogen,GAA inh,B2AR arrestin
CCOc1cc(CNc2ccc(O)cc2)cc(Br)c1OCc1ccccc1F,-9.3%,-55.5*,9.1%,?,14.6%
CC(=O)c1cccc(NC(=O)c2ccc(-c3ccccc3[N+](=O)[O-])o2)c1,-1.0%,-58.8*,-0.8%,6.7%,0.0%
CC(C)N1CCN(c2ccc(C(=O)c3c(-c4ccc(O)cc4)sc4cc(O)ccc34)cc2)CC1,-5.2%,1.5,·,·,·
Cc1cc(=O)cc2oc3cc(N)c(-c4c(C)cc(O)cc4O)c(C)c3nc1-2,-0.1%,-30.4*,·,·,·
O=C(O)c1cccc(NC2=C(Cl)C(=O)c3ccccc3C2=O)c1,9.5%,-19.5,21.4%,0.4%,-1.0%
COc1cccc(CNc2ncc(Br)cc2Br)c1O,-1.2%,-0.7,24.9µM*,-5.4%,0.0%
O=C1C=C(NCc2ccccc2)c2ccccc2C1=O,11.3%,-86.7*,9.6%,2.0%,0.1%
Cc1cc2nc3ccc(=[N+](C)C)cc-3sc2cc1N,-1.3%,-41.6*,?,·,-0.9%
C=CC[n+]1c(-c2ccc(C)cc2)csc1Nc1ccc(NC(C)=O)cc1,-2.0%,1.5,0.2%,3.4%,0.0%
O=C1OC(c2ccc(Cl)cc2)=C/C1=C/c1cccnc1,·,-0.7,0.6%,·,0.4%
CCN1CCN(C2=C(NS(=O)(=O)c3ccc(C)cc3)C(=O)c3ccccc3C2=O)CC1,·,·,-4.6%[76.3 µM],·,0.0%
COc1cc(-c2nc3cnccn3c2Nc2ccc(C)cc2)ccc1O,-3.7%,-2.8,11.1µM*,-1.3%,-0.3%
Cc1ccc(C)c(NC(=O)CCC(=O)N/N=C/c2cccnc2)c1,·,·,·,·,-0.4%
O=C(O)c1ccc(S(=O)(=O)/N=C2\C=C(Nc3ccccc3F)C(=O)c3ccccc32)cc1,·,-45.4*,-21.9%[76.3 µM],·,-0.1%
Cc1ccccc1S(=O)(=O)NNC(=O)C(=O)NNc1ccccn1,3.8%,0.0,3.55µM*,-2.0%,-2.1%
C/C(=N\Nc1nc2ccccc2[nH]1)c1cc2ccccc2o1,-3.3%,-2.0,11.2µM*,5.6%,0.2%
NC(=O)c1ccc(C[C@H](C(=O)O)N2C(=O)c3ccc(C(=O)O)cc3C2=O)cc1,3.8%,0.1,·,·,-0.6%
COc1ccc(/C=N/Nc2nccnc2Cl)c(OC)c1,-5.5%,0.8,?,7.3%,0.2%
CCOc1ccc(Nc2nc(Cc3nnc(SCC(=O)O)o3)cs2)cc1,-4.4%,-5.6,14.1µM*,8.3%,-0.1%
N#Cc1ccc2ccn(CC(=O)N3CCCc4ccccc43)c2c1,13.3%,-39.5*,-9.6%,-5.7%,0.1%
COCc1cc(C)nc(SCC(=O)Oc2ccccc2)c1C#N,·,0.7,-6.2%,2.0%,-0.1%
COc1ccc(/C(=C\C(=O)O)c2nccc3cc(OC)c(OC)cc23)cc1OC,5.1%,0.2,·,·,·
